# The list is not random: actives were taken first. Their share in the collection is about 1.6%.
# NSD2 inh = inhibitors of human histone methyltransferase NSD2; O96028; NSD2 peptide methylation, AlphaScreen, 120 min; inhibition, % at 12.5 µM; 310,000 compounds, 0.54% hits; AID 743445; in the data active = inhibition above about 50%
# NPR1 activator = GC-A (human) enzyme activation | activation, % at 10 µM | 370,000 compounds, 0.14% hits | P16066 | HEK293 GC-A cells, cGMP TR-FRET, EC30 ANP; 0% at EC30 ANP, 100% saturating ANP; in the data active = activation above about 40%
# Target sequence (P16066 whole entry, looked up): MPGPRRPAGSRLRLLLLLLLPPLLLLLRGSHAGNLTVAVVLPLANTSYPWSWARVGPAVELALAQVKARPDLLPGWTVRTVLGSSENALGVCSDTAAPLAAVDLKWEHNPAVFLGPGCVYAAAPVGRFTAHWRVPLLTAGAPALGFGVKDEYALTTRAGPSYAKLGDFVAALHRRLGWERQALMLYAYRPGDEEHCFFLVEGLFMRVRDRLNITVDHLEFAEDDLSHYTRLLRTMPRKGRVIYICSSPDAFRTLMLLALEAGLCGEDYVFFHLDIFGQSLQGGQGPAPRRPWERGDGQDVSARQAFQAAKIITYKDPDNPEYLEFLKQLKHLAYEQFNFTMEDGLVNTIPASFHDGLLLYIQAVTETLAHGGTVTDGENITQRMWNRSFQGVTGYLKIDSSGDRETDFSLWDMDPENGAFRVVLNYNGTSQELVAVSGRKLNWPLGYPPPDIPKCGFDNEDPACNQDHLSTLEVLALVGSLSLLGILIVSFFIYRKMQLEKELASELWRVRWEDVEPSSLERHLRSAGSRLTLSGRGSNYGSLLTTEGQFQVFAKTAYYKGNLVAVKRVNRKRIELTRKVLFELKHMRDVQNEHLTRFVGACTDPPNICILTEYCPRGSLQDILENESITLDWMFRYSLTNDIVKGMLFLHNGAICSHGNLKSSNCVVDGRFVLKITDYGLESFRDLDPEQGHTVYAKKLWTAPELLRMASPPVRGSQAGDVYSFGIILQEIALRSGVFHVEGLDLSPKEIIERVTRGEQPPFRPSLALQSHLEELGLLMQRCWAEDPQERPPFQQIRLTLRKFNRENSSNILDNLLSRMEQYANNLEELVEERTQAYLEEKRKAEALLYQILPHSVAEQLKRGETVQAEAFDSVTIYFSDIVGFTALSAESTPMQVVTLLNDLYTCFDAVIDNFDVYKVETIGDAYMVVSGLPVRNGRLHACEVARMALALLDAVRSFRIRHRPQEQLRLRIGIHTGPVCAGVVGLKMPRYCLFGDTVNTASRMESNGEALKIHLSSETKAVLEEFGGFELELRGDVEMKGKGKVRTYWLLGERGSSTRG
# GC-B act = GC-B (human) receptor activation. P20594. HEK293-GC-B cells, CNP EC30, cGMP TR-FRET; 0% at EC30 CNP, 100% saturating CNP. activation, % at 10 µM. 370,000 compounds, 0.11% hits;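 active = activation at 10 µM reaching about 35% in either raw or pattern-adjusted values, limit read from the data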
# V-ATPase pHluor = yeast V-ATPase proton transport regulation by pHLuorin. S. cerevisiae, pHLuorin cytosolic pH fluorescence. response, % at 10 µM. 350,000 compounds, 0.37% hits; in the data active = response mostly above about 7.3%, no sharp cut-off; inactive = mostly below about 5.4%; also: actives read high
# Efflux pump inh = antifungal efflux pump inhibition, Nile Red retention. S. cerevisiae Candida pump triplex. inhibition, % at 10 µM. 330,000 compounds, 0.44% hits;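 active = plate passing quality check with inhibition over a set limit, or well fluorescence over plate mean plus 4 SD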;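 also: Nile Red retained in pooled yeast measured as flow cytometry median fluorescence; higher means more Nile Red kept so more efflux inhibition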
# Rce1 inhib = inhibitors of yeast Ras-converting enzyme; calls only; yeast membranes, quenched prenylated peptide cleavage fluorescence; AID 2563; 290,000 compounds, 0.27% hits;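 active = fall in fluorescence gain of 50% or more versus controls, with final raw signal at or below 3038400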
# V-ATPase pH SP = modulates yeast V-ATPase proton transport. AID 602197. shares compounds with V-ATPase pHluor. S. cerevisiae pHLuorin cytosolic pH. 980 compounds, 2% hits. response, % at 10 µM; in the data active = response above about 24%
# Alpha artifact = AlphaScreen assay artifact in NSD2 counter-screen | AC35, µM (top dose mostly 10 µM) | 1,500 compounds, 9.4% hits | AlphaScreen artifact counterscreen, preloaded methylated H4 peptide | shares compounds with NSD2 inh; call rule not given here
# A number is an active result; - = inactive; . = no result shown.
SMILES,NSD2 inh,NPR1 activator,GC-B act,V-ATPase pHluor,Efflux pump inh,Rce1 inhib,V-ATPase pH SP,others
Cc1ccc2nc(-c3ccncc3)c(Nc3ccccc3)n2c1,-,-,-,-,-,-,.,
CCCCN(CC)CCNC(=O)c1ccc2c(Cl)c3c(nc2c1)CCC3,75,-,-,-,-,-,.,Alpha artifact=-
CCOc1ccc(C2C(C#N)=C(N)SC(N)=C2C#N)c(OCC)c1,-,-,-,12,-,-,-,
O=C(c1cc(Cl)cc(Cl)c1)N1CC[C@H]2[C@H](CCCN2Cc2ccccc2)C1,.,-,-,.,.,.,.,
C=CCN(C(=O)CNS(=O)(=O)c1ccccc1)C(C(=O)NCCOC)c1ccncc1 (stereo not given),-,-,-,22,-,-,-,
CC1(C)CC(NC(=O)CCc2nnc(CCCCc3ccccc3)o2)CCO1 (stereo not given),-,-,-,-,-,-,.,
Cc1cc(/C=C(/C#N)c2nc3ccccc3[nH]2)c(C)n1-c1cc(C(=O)O)cc(C(=O)O)c1,76,-,-,-,.,-,.,Alpha artifact=-
CCOC(=O)CC[C@@]1(C(=O)OCC)C[C@@H](CC(=O)NCc2cccs2)C(=O)N2CCCC=C21,.,-,-,.,.,.,.,
CCNC(=S)NC1CC2CCCC(C1)N2Cc1ccc(C)cc1 (stereo not given),-,-,-,6.3,-,-,-,
Cc1nn(CC#N)c(=O)n1-c1ccc(Cl)cc1,-,-,-,-,-,-,-,
CC(=O)Nc1sc2c(c1-c1nc3ccccc3s1)CCCN(C(C)C)C2,.,-,-,.,.,.,.,
CC(=O)N(C(C)=O)N1C(=O)c2cccc3c(N4CCOCC4)ccc(c23)C1=O,-,-,-,-,-,-,.,
O=C(NCCCN1CCN(CCCNC(=O)c2ccc(F)cc2)CC1)c1ccc(F)cc1,-,-,-,-,-,-,-,
COCCNc1nc(-c2ccccc2)nc2ccccc12,50.8,-,-,-,-,-,.,Alpha artifact=-
O=C(Nc1ccc(Cl)cc1)OC1CCC12CCC(c1ccccc1)CC2 (stereo not given),.,-,-,.,.,.,.,
CC(=O)Nc1ccc(NC2=C(Cl)C(=O)c3ccccc3C2=O)cc1,-,-,-,.,.,-,.,
CCCC1Nc2ccc(C(=O)O)cc2C2C=CCC12 (stereo not given),92.0,.,.,-,-,-,.,Alpha artifact=-
COc1ccc(/C=C2\CCn3c2nc2cc(C(=O)O)ccc2c3=O)cc1O,-,-,-,10,-,-,-,
COC(=O)c1nn(-c2ccc(OC)cc2)c(=O)cc1O,.,-,-,-,-,-,.,
COC(=O)c1cnn(-c2ccc(F)cc2F)c1/C=N/NC(=S)Nc1ccc(Cl)cc1,-,.,.,.,.,.,.,
CCOC(=O)C1C(C(=O)OC)=C(c2ccc(OC)cc2)c2ccccc2N1S(=O)(=O)C(F)(F)F (stereo not given),.,-,-,-,-,.,.,
COCCCNC(=O)C[C@H]1C[C@@]2(C(=O)OC)C(=C[C@H](COCc3ccccc3)O[C@@H]2C)N(Cc2ccccc2)C1=O,.,-,-,.,.,.,.,
CNC(=O)COC(=O)/C=C/c1cccs1,78.7,-,-,9.0,-,-,-,Alpha artifact=-
Cc1c(C(=O)O)sc(=S)n1-c1ccc(Cl)cc1,-,-,-,-,-,-,-,
N=C1C(c2nc3ccccc3s2)=C(O)CN1C1CCC(O)CC1 (stereo not given),.,-,-,.,-,-,.,
SMILES,NSD2 inh,NPR1 activator,GC-B act,V-ATPase pHluor,Efflux pump inh,Rce1 inhib,V-ATPase pH SP,others
COc1ccc(NS(=O)(=O)c2ccc(C)c(C(=O)NCC(c3ccco3)N3CCCCC3)c2)cc1 (stereo not given),-,-,-,9.9,-,-,-,
CC1CC(C)(C)NC(=S)N1CC(=O)NCc1ccc(F)cc1 (stereo not given),-,-,-,8.5,-,-,-,
O=C(NC1CCCCN(Cc2cccc(F)c2)C1=O)c1cccc(F)c1 (stereo not given),.,-,-,.,.,.,.,
O=C1Cc2ccccc2C(=O)N1c1ccccc1,86,-,-,-,-,-,.,Alpha artifact=-
O=C(/C(=N/N=C/c1ccc(O)c(O)c1O)c1ccccc1)c1ccccc1,-,-,-,-,-,-,.,
Cc1csc2c(SCC(=O)NNC(=O)C(Cl)Cl)ncnc12,-,-,-,12.0,-,-,-,
Cc1noc(C)c1C(=O)N1CCCC(C(=O)c2cccc(OC(C)C)c2)C1 (stereo not given),-,-,-,12.8,-,-,-,
Cc1nc2ccc(S(=O)(=O)N3CCCCC3)cc2s1,50.7,-,-,-,-,-,.,Alpha artifact=-
